Results on 40 compounds are retold here after PubChem BioAssay (EPA / NIEHS).

Molecules are shown by their SMILES. Activity calls are given as the source filed them. The calls were made as follows: active = hit-call score of the fitted dose curve at least 0.9, where 1 is the maximum; inactive = score below 0.9.

Read-out in the assay: 3-Hydroxy-3-Methylglutaryl-CoA Synthase 2 (HMGCS2), HMGCS2 (gene 3158)
Nature of the assay: LTEA_HepaRG_HMGCS2: Life Technologies and Expression Analysis (LTEA) Assay for 3-Hydroxy-3-Methylglutaryl-CoA Synthase 2 (HMGCS2) using HepaRG (AID 2283504). The following applies: mRNA level, 48 h; actives raise or lower the signal. On the procedure: LTEA_HepaRG is a cell based, multiplexed-readout assay that uses HepaRG, a human liver cell line, with measurements taken at 48 hours after chemical dosing on a 96-well plate.LTEA_HepaRG_HMGCS2 is one of 102 assay component(s) measured in the LTEA HepaRG cell culture assay. It is a marker of Steatosis.Data from the assay component LTEA_HepaRG_HMGCS2 was analyzed into 1 endpoint. This assay endpoint, LTEA_HepaRG_HMGCS2, was analyzed with bidirectional fitting relative to DMSO as the negative control and baseline of activity. Using a type of inducible reporter, measures of mRNA induction for gain or loss-of-signal activity can be used to understand regulation of transcription factor activity. To generalize the intended target to other relatable targets, this assay endpoint is annotated to the lyase intended target family, where the subfamily is HMG-CoA synthase.
A total of 1060 chemcials from the ToxCast library were tested in eight-point concentration-response experiments. Cell culture and cytotoxicity assays were conducted at Thermo Fisher Scientific's Custom Services facility (Madison, WI). A single lot of human HepaRG cells (Thermo Fisher Scientific, Frederick, MD) was used for the cell culture experiments. 96-well format collagen type I coated plates of human HepaRG cells were prepared using established methods. Briefly, cryopreserved HepaRG cells were thawed, plated at a density of approximately 100,000 cells/well in HepaRG Thaw, Plate, and General Purpose media (HPRG770, Thermo Fisher Scientific), and incubated for 48 hours. 0.5% DMSO was selected as vehicle control to balance the requisite need of DMSO in HepaRG cultures to maintain differentiation (for example, baseline metabolism, proportions of hepatocytes vs. cholangiocytes), while enabling further hepatic receptor pathway activation (for example, PXR and CAR) in response to chemical exposure. 48 hours after plating, the culture medium was replaced with HepaRG Serum-Free Incudtion Media. Cells were exposed to each test chemical in duplicate and maintained in CO2 incubators for another 48 hours. Chemical plates were thawed to room temperature and 200x concentrations of treatment groups were prepared. 8-point conentration-reponse curves were made with the highest exposure at 100 uM, followed by half-log dilutions, all in 0.5% DMSO. Each test plate contained variouse controls, induction positive controls (1mM phenobarbital), cytotoxicity positive controls ([…] aflatoxin B1), vehicle controls (0.5% DMSO), and total lysis controls (0.5% DMSO). Cell morphology images were taken using an Essen IncuCyte FLR automated microscope, with six 96-well plates imaged in about 24 minutes. Images were captured and exported and JPEG files. Spent culture media was transfered to black-well plates for the LDH assay, and remaining media was sorted at -80 C for later use. Cells were treated with RLT buffer and frozen until shipped for gene expression analysis. Total RNA was isolated from the cell suspension in 75 uL of Buffer RLT (Qiagen, Germantown, MD 20874) by Quintiles/Expression Analysis (Durham, NC) using a custom isolation procedure. Total RNA from each plate well was transferred to a preamplification plate. Fluidigm's 96.96 Dynamic ArrayTM (Fluidigm, Amsterdam, the Netherlands) technology was used for gene expression analyses by quantitative reverse transcription polymerase chain reaction (qRT-PCR, performed by Quintiles/Expression Analysis, Durham, NC)89. Standard TaqManTM Assays (Applied Biosystems/ThermoFisher Scientific, Foster City, CA) were used to assess the expression of 93 genes selected based on their selectivity and sensitivity to important hepatic receptors known to be modulated by environmental chemicals; importance in human hepatocyte functionality; and hepatotoxicity. […]
Regarding `Cn1c(=O)c2c(ncn2C)n(C)c1=O`, the compound was called inactive.
The same measure, in the same setting: in the case of `O=C(O)CC(O)C(=O)O` (stereo not given) it was “inactive”; in that of `Cc1ccc(N)cc1O`, “inactive”; in that of `CC(C)=CCCC(C)=CC=O`, “inactive”.
Still for that read-out and setting: in the case of `Cc1ccc(S(=O)(=O)O)cc1C` it was “inactive”.
Turning to `CCn1nc(Cc2ccccc2)cc1C1CCN(C[C@H]2C[C@H](N(C)[C@@H](C(=O)O)C(C)C)C[C@@H]2c2cccc(F)c2)CC1`, the AC50 is 50 µM (active).
For the compound `Clc1nc(Cl)c(Cl)c(Cl)c1Cl`, the call was inactive.
As to `CC(C)=CCC/C(C)=C/CO`, the outcome was inactive.
Still for that read-out and setting: in the case of `CCOC(=O)CC(CC(=O)OCC)(OC(C)=O)C(=O)OCC` it was “inactive”; in that of `CCNc1ccccc1`, “inactive”.
Consider `O=C1CCC(N2C(=O)c3ccccc3C2=O)C(=O)N1` (stereo not given), for which the result was inactive.
Still for that read-out and setting: as for `Nc1nc2ncc(CNc3ccc(C(=O)N[C@@H](CCC(=O)O)C(=O)O)cc3)nc2c(=O)[nH]1`, the entry is “inactive”.
On to `O=C(NS(=O)(=O)/C=C/c1ccccc1)c1ccc(F)cc1Cl`, for which the half-maximal activity concentration (AC50) was 27.9 µM (active).
Take `CC1=CC(=O)CC(C)(C)C1`: the call was inactive.
On the same count and under the same terms, in the case of `CCOC(=O)c1ccc(C2CCC(NC[C@H](O)COc3ccc(O)c(NS(C)(=O)=O)c3)CC2)cc1` (stereo not given in full) it was “inactive”; in that of `C1=CCCC=CCCC=CCC1`, “inactive”; in that of `CC[C@H]1OC(=O)[C@H](C)[C@@H](O[C@H]2C[C@@](C)(OC)[C@@H](O)[C@H](C)O2)[C@H](C)[C@@H](O[C@@H]2O[C@H](C)C[C@H](N(C)C)[C@H]2O)[C@](C)(O)C[C@@H](C)C(=O)[C@H](C)[C@@H](O)[C@]1(C)O`, “inactive”.
The same measure, in the same setting: as for `CCCC(=O)OCC`, the entry is “inactive”.
The same measure, in the same setting: in the case of `O=C(O)CCN(C1(C(=O)NO)CCCC1)S(=O)(=O)c1ccc(Oc2ccc(F)cc2)cc1` it was “inactive”.
Turning to `CNS(=O)(=O)c1cc(C(=O)N2CCC(CCN3C4CCC3CC(n3c(C)nc5ccccc53)C4)(c3cccc(F)c3)CC2)c(Cl)cc1F` (stereo not given), the half-maximal activity concentration (AC50) is 23.5 µM (active).
The same measure, in the same setting: in the case of `COc1ccc2sc(C(=O)Nc3nnn[nH]3)c(OC(C)C)c2c1` it was 86.5 µM (active).
With `CC(=O)OC[C@H]1O[C@@](COC(C)=O)(O[C@H]2O[C@H](COC(C)=O)[C@@H](OC(C)=O)[C@H](OC(C)=O)[C@H]2OC(C)=O)[C@@H](OC(C)=O)[C@@H]1OC(C)=O`, the result was inactive.
In the case of `O=C(CCCCCCCCc1cccnc1)N1CCC(C=C(c2ccccc2)c2ccccc2)CC1`, the AC50 is 22.9 µM (active).
Take `CCC(C)(C)C(=O)O[C@H]1C[C@@H](C)C=C2C=C[C@H](C)[C@H](CC[C@@H]3C[C@@H](O)CC(=O)O3)[C@H]21`: the result was inactive.
Still for that read-out and setting: as for `CCCCCCCCO`, the entry is “inactive”; as for `O=C1CCCCCN1`, “inactive”.
On to `CN(C)c1ccc(Cc2ccc(N(C)C)cc2)cc1`, for which the AC50 was 88.4 µM (active).
On to `O=C(O)c1cc(N=Nc2ccc(S(=O)(=O)Nc3ccccn3)cc2)ccc1O`, for which the compound was classed as inactive.
`CC(C)c1cccc(C(C)C)c1N1C(=O)c2ccc(O)cc2C1=O`: the AC50 is 80.7 µM (active).
With `O=c1n(CC2CO2)c(=O)n(CC2CO2)c(=O)n1CC1CO1` (stereo not given), the compound was classed as inactive.
Still for that read-out and setting: as for `C1N2CN3CN1CN(C2)C3`, the entry is “inactive”; as for `Nc1cccc(N)c1`, “inactive”; as for `CC(C)=CCCC(C)CCO` (stereo not given), “inactive”.
Same read-out and setting: as for `CCCCCCCCCCCCc1ccccc1`, the entry is “inactive”; as for `CCCCCCCCCCCCCCCO`, “inactive”; as for `CN(C)c1ccc(N=NS(=O)(=O)O)cc1`, “inactive”.
Regarding `Cn1cnc([N+](=O)[O-])c1Sc1ncnc2nc[nH]c12`, the concentration at half-maximal activity (AC50) was 3.93 µM (active).
As for `CCCCC(CC)COC(=O)CCCCCCCCC(=O)OCC(CC)CCCC` (stereo not given), the call was inactive.
The same measure, in the same setting: in the case of `CCOC(=O)COc1ccc2c(c1)CC(NCC(O)c1cccc(Cl)c1)CC2` (stereo not given) it was “inactive”.
On the same count and under the same terms, in the case of `O=C(O)c1cccc(N(Cc2cccnc2)c2ccc(OC(F)F)c(OC(F)F)c2)c1` it was “inactive”.
